Measured values reported in the supplement of paper PMC4237247.

Test system: HeLa
Assay: percent cells in G1 phase; higher = more G1 arrest
Settings: 10 µM; 20 h; hit class: G1-phase inhibitor
Description: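 HTS of 79,827 drug-like compounds at 10 uM. HeLa cells in 384-well plates were treated for 20 h, fixed, stained with Vybrant DyeCycle Green and scanned on an Acumen eX3 cytometer to give per-well cell cycle profiles (% cells in each phase). The plate Z' was 0.51. Only hits are listed: G1 hits >4 SD and S hits >5 SD from the mean.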

| SMILES | percent cells in G1 phase [%] |
| --- | --- |
| C/C=C(/C)C(=O)O[C@H]1C(C)=C2[C@H]([C@@H]1OC(=O)CCCCCCC)[C@@](C)(OC(C)=O)C[C@H](OC(=O)CCC)[C@@]1(O)[C@H]2OC(=O)[C@@]1(C)O | 81.5 |
| CNC1CC2OC(C)(C1OC)n1c3ccccc3c3c4c(c5c6ccccc6n2c5c31)C(=O)NC4 (centres undefined) | 86.7 |
| O=[N+]([O-])c1ccc(NCCO)c2ncccc12 | 69.5 |
| C[C@@H]1O[C@@H](O[C@H]2C[C@@H](O)[C@]3(CO)[C@H]4[C@H](O)C[C@]5(C)[C@@H](C6=CC(=O)OC6)CC[C@]5(O)[C@@H]4CC[C@]3(O)C2)[C@H](O)[C@H](O)[C@H]1O | 70.1 |
| C/C(=C\c1ccc(Cl)cc1)[N+](=O)[O-] | 69.2 |
| C[C@@H]1C[C@@H]([C@H](O)CC2CC(=O)NC(=O)C2)C(=O)[C@@H](C)C1 [Cycloheximide] | 77 |
| CNc1ccc2oc(C[C@H]3O[C@@]4(CC[C@H]3C)O[C@H]([C@H](C)C(=O)c3ccc[nH]3)[C@H](C)C[C@H]4C)nc2c1C(=O)O | 84.7 |
| CC(C)(C)c1cc(C=C(C#N)C#N)cc(C(C)(C)C)c1O | 75.1 |
| C[C@@]12C(=O)OC(=O)[C@]1(C)[C@H]1CC[C@@H]2O1 | 70.6 |
